Assay outcomes deposited in PubChem BioAssay by National Center for Advancing Translational Sciences (NCATS).
HPGD block: HPGD (human) dehydrogenase inhibition; P15428; purified HPGD, NADH fluorescence kinetic, PGE2 substrate; Potency, µM, without a hit: at the highest dose activity change, negative = inhibition, actives largely listed as inhibitors; 150,000 tested, 4.3% active; AID 894; also: potency is read from the fitted curve at half-maximal effect; % is scaled to controls: 0 for no effect and ±100 for the full control effect
Target sequence (P15428 whole entry, looked up): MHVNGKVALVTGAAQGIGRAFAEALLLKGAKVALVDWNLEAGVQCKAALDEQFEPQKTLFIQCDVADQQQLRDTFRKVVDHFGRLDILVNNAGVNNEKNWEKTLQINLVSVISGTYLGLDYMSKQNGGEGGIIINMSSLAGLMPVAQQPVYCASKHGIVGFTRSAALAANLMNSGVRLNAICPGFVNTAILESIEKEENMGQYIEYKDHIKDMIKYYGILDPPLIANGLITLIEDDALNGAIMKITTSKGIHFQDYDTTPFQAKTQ
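NADH formation kinetics: reaction with 30 uM PGE2 and 1 mM NAD+ (final), 20 nM enzyme, Tris-HCl pH 8 with Tween 20, after 15 min compound preincubation at room temperature. Fluorescence change, last versus first of five reads.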
HTT ATP protect: Huntington cell model cytoprotection by ATP luminescence; PC12 HTT-Q103 induced, cytoprotection, ATP luminescence, 40 h; Potency, µM (series often up to 56.4 µM), for inactives: cytoprotection (ATP increase), most hits filed as activators; 230,000 tested, 0.14% active; AID 1471; active = well fitted curve in the direction sought with a large enough effect; inconclusive = small, poorly fitted or top-dose-only effect, or another doubt; inactive = no such curve, though single readings can be large; an effect the other way counts as inactive or inconclusive; also: potency is read from the fitted curve at half-maximal effect; % of control where 0% means no effect; nearly all actives have a fitted effect of over 45% in size
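PC12 cells stably carrying ecdysone-inducible Htt exon 1 (Q103)–GFP were induced with 100 nM tebufenozide (final) alongside library compounds in a dose series. Cytoprotection was scored as retained ATP by ATPlite luminescence.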
HTT aggregate: reduces HttQ103-GFP aggregates in PC12 cells; PC12 HttQ103-GFP aggregates, Acumen cytometry, 40 h; Potency, µM (highest dose often 46.1 µM), without a hit: at the top dose activity change, negative = inhibition, usual class: inhibitors; 220,000 tested, 1.1% active; AID 1688; active = well fitted curve in the direction sought with a large enough effect; inconclusive = small, poorly fitted or top-dose-only effect, or another doubt; inactive = no such curve, though single readings can be large; an effect the other way counts as inactive or inconclusive; also: potency is read from the fitted curve at half-maximal effect; % is scaled to controls: 0 for no effect and ±100 for the full control effect; nearly all actives have a fitted effect of over 60% in size
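Using laser scanning cytometry, GFP-positive aggregates were counted after lysis of PC12 cells induced with 100 nM tebufenozide to express HTT exon 1 Q103–GFP. Compounds were tested in titration.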
JMJD2E inh: inhibitors of human JMJD2E histone demethylase | B2RXH2 | JMJD2E catalytic domain, FDH-coupled NADH fluorescence (FDH is formaldehyde dehydrogenase) | Potency, µM (top dose mostly 57.1 µM), without a hit: top-dose activity change, negative = inhibition, hits mostly inhibitors | 230,000 tested, 1.6% active;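 also: potency is read from the fitted curve at half-maximal effect; 0% = wells with enzyme and -100% = buffer wells without enzyme; nearly all actives have a fitted effect of over 50% in size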
ALDH1A1 inh: ALDH1A1 (human) enzyme inhibition; Potency, µM (series often up to 75.3 µM), without a hit: at the top dose activity, negative = inhibition, usual class: inhibitors; Purified ALDH1A1, NADH fluorescence, propionaldehyde substrate; 220,000 tested, 7.3% active;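 also: potency is read from the fitted curve at half-maximal effect; plate controls were no enzyme wells and a reference inhibitor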
CBFb RUNX1 block: CBF-beta/RUNX1 interaction disruption. AlphaScreen CBFb-His/RUNX1-biotin binding, biochemical. Potency, µM (titrated, usually from 59.8 µM), inactives show top-dose activity, negative = inhibition, hits mostly inhibitors. 230,000 tested, under 10 active. Q01196+Q13951; active = well fitted curve in the direction sought with a large enough effect; inconclusive = small, poorly fitted or top-dose-only effect, or another doubt; inactive = no such curve, though single readings can be large; an effect the other way counts as inactive or inconclusive; also: % of control where 0% means no effect
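Bead-based AlphaScreen assay; binding partners His-tagged CBF-beta and biotinylated RUNX1 at 30 nM each. Compound exposure 15 min after a 20-min protein preincubation; bead step 90 min; all steps at room temperature.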
* hit, by the source's call; ? = inconclusive; / = not tested or not shown; [ ] = another dose, or the depositor's remark. This is a sample that favours compounds with a hit; in the whole collection about 9.8% have one here. Unless noted, calls follow the shape of the dose curve; as a rule, active = well fitted inhibition curve with a large enough effect (not every such curve was filed as active); inconclusive = small, poorly fitted or top-dose-only effect, or another doubt; inactive = no such curve, though single readings can be large or run the other way.

SMILES | HPGD block | HTT ATP protect | HTT aggregate | JMJD2E inh | ALDH1A1 inh | CBFb RUNX1 block
CSc1cc(/C=N/O)c(SC)s1 | 11µM* | 21%[10 µM] | 13µM* | 6% | ? | 6%
C=CCn1cc(C(=O)OCC)c(=O)c2ccc(F)cc21 | / | -5% | 9% | 0% | 5% | 1%
O=C(NCc1n[nH]c(=S)n1-c1cccc(C(F)(F)F)c1)c1ccc(S(=O)(=O)N2CCCC2)cc1 | / | -20% | 0% | -9% | ? | 1%
C=C(C)CCOC(=O)C(CC(=O)O)NCc1ccco1 (configuration not stated) | / | 1%[10 µM] | -6%[9.22 µM] | -19% | / | -30%
COc1ccc(NCc2nnc(SCC(=O)c3ccc(C)cc3)o2)cc1 | -23% | -4% | 15% | -9% | 28µM* | -14%
Oc1cc(-n2cccn2)c(O)cc1-n1cccn1 | / | 10%[10 µM] | -1%[9.22 µM] | 16µM* | ? | 4%
N#CCC(=O)NNC(=S)Nc1ccccc1C(F)(F)F | / | -12% | ? | 5% | 18µM* | 3%
Cc1cccc(OCC(=O)N/N=C/C=C/c2ccco2)c1 | -7% | -18%[10 µM] | ? | ? | ? | -18%
O=C(O)/C=C/C(=O)NCCNc1ncc(C(F)(F)F)cc1Cl | / | -44%[1.9 µM] | 10%[9.22 µM] | -21% | 28µM* | 1%
CC12C(=O)N(CCC(=O)O)C(=O)C1C1C=CC2C1 (configuration not stated) | -5% | -13%[10 µM] | -6% | ? | -14% | 2%
Cn1nnnc1SCC(=O)N1CCCc2ccccc21 | -7% | 10%[1.9 µM] | 1% | 0% | 2% | 13%
CC12CCC(C1)C(C)(C)C2OC(=O)c1ccccc1C(=O)O (configuration not stated) | / | 5%[10 µM] | -5%[9.22 µM] | 1% | / | 2%
O=C(NCc1ccco1)c1ccc(COc2cc(Cl)ccc2Cl)cc1 | 18µM* | ? | -5% | -5% | 4% | 1%
CC1CCN(C(=S)Nc2ccc(F)cc2)CC1 | -5% | 18%[0.074 µM] | -6% | 6% | 0% | 0%
CCNC(=S)Nc1cc(-c2ccc(Cl)cc2)[nH]n1 | / | 35%[10 µM] | 19%[9.22 µM] | ? | 1.3µM* | 4%
O=C(CSc1nnc(-c2ccco2)o1)c1ccc(O)cc1O | / | -9% | 20% | -9% | ? | -13%
CN(C1=C(NC(=O)c2ccccc2)C(=O)c2ccccc2C1=O)C1CCS(=O)(=O)C1 (configuration not stated) | -27% | -9%[10 µM] | 22µM* | ? | ? | 4%
O=C(NC(c1ccccc1)c1ccccn1)c1cccc([N+](=O)[O-])c1 (configuration not stated) | / | -15% | 6% | 14% | 14µM* | -6%
COC(=O)c1cccnc1NC(=S)NNC(=O)c1ccccc1 | 25µM* | 17%[10 µM] | 10% | 5% | ? | -2%
Cc1ccc(-n2nnc3c(=O)n(Cc4ccccn4)cnc32)cc1C | / | -1% | 13% | -3% | -13% | -5%
COC(=O)C1C(c2ccc(OC)c(OC)c2)NC(c2ccc(OC)c(OC)c2)C(C(=O)OC)S1(=O)=O (configuration not stated) | -7% | 0%[1.9 µM] | -8% | -2% | -2% | 11%
Cc1cc(C(=O)CSc2nc3ccccc3[nH]2)c(C)n1CC1CCCO1 (configuration not stated) | 16µM* | -76% | ? | -7% | ? | -8%
Cc1c(C(=O)COC(C)(C)C)[nH]c2ccccc12 | 4.5µM* | 3%[10 µM] | ? | 2% | 6.3µM* | 0%
O=C(c1ccc(F)cc1)C1CCN(C(=O)NC2CCCCC2)CC1 | -8% | -10% | 18% | 1% | 11µM* | 6%
COc1ccc(C(=O)OCC(=O)Nc2cc(C)on2)c(OC)c1OC | / | -10% | 12% | 1% | 5% | 2%
COc1ccccc1NS(=O)(=O)c1ccc(O)c(C(=O)OCC(=O)c2ccc(Cl)cc2Cl)c1 | / | -23% | 1% | -15% | 1.1µM* | -11%
